Here are results for 14 sequences from publication PMC5700166.

What all share (assay): protein-binding microarray (PBM); PBM: ~300 nM protein, 6 mM HEPES pH 7.8, 80 mM KCl, 0.5 mM EDTA, 0.5 mM EGTA, 6% glycerol, 35 ng/ul poly-dIdC, 1% milk, 1 h, room temperature; Ap Aiptasia and Nv Nematostella (sea anemones) / Co Capsaspora / Aq Amphimedon (sponge) / Dm Drosophila / Hu human; RHD is the Rel homology domain; high values mean tight binding
Conditions in all cases: dsDNA, one strand shown

Experiment [1] deals with T1, GST-Ap-NF-kB RHD (Exaiptasia pallida (Aiptasia), UniProt A0A913YAJ5 2-422).
T1 sequence: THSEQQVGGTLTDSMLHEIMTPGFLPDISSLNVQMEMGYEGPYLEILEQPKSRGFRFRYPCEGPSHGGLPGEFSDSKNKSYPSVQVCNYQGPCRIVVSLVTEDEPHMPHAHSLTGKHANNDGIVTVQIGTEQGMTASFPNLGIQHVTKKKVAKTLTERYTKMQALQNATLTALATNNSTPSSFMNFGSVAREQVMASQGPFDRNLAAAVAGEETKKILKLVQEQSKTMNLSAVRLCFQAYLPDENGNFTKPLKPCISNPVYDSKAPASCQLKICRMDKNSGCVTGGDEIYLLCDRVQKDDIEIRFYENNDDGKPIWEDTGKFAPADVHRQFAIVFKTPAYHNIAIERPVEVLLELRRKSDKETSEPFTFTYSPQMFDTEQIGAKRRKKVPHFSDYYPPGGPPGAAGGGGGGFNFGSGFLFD

Experiment [2] deals with T2, GST-Nv-NF-kB (Cys allele) (Nematostella vectensis, UniProt E5G601 2-411).
T2 sequence: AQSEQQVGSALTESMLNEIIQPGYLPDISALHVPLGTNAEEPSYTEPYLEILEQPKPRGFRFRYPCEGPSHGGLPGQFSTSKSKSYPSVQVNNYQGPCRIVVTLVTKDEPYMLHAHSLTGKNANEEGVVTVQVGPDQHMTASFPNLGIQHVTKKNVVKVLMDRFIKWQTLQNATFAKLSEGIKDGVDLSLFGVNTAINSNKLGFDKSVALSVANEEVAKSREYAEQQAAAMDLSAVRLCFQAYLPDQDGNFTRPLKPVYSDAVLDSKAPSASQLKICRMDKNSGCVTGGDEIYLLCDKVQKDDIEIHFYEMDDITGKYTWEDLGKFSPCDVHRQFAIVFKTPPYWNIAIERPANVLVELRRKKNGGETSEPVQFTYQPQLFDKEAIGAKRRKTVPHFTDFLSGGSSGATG

In experiment [3] the target is T3, GST-Co-NF-kB (Capsaspora owczarzaki, UniProt F1ARL5 200-546).
T3 sequence: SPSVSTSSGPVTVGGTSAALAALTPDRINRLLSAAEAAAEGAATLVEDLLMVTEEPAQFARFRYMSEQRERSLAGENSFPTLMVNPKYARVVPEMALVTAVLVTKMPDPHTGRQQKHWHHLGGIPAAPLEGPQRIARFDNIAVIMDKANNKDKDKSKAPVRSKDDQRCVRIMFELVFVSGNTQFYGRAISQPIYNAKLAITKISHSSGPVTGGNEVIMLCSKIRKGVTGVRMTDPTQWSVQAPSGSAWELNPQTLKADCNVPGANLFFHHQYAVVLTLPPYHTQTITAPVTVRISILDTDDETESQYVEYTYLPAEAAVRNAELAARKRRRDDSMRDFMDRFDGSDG

In experiment [4] the target is T4, GST-Dm-Relish (Drosophila melanogaster, UniProt Q94527 99-473).
T4 sequence: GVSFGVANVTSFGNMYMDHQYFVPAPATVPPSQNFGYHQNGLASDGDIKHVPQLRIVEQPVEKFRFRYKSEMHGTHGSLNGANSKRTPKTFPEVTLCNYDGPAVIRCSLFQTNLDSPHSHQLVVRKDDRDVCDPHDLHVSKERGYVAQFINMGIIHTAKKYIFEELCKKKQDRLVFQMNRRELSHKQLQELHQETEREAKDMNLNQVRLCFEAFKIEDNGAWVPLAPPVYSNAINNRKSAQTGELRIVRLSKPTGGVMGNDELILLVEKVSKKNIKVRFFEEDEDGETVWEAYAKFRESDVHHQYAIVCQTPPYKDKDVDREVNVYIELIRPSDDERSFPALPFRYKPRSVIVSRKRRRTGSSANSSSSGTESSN

Experiment [5] has as its target T5, GST-Aq-NF-kB (Amphimedon queenslandica, UniProt A9Y5G7 2-389).
T5 sequence: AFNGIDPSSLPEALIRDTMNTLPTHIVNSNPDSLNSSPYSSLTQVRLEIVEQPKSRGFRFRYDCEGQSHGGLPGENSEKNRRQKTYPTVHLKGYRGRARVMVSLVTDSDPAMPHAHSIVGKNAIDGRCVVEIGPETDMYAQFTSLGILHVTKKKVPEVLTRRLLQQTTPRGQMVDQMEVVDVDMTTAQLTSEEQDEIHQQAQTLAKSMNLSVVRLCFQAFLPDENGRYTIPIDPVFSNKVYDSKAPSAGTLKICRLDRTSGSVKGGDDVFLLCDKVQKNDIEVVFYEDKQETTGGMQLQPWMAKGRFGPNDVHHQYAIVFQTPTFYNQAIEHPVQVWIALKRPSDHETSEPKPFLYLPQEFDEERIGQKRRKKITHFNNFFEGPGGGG

For the sequence “CCGATTAACATCAGAATTACCCATGATGTTAATCGGGTCTTGATTCGCTTGACGCTGCTG”, the binding signal in experiment [1] was determined as 3.09 z-score; in experiment [2], 3.82 z-score; in experiment [3], 2.12 z-score; in experiment [4], 1.97 z-score; in experiment [5], 3.58 z-score.

As for “CCGATTAACATCAAATACTTCCCTGATGTTAATCGGGTCTTGATTCGCTTGACGCTGCTG”, the binding signal in experiment [1] came out at 2.22 z-score; in experiment [2] it was 3.32 z-score; in experiment [3], 2.96 z-score; in experiment [4] it was 2.69 z-score; in experiment [5], 4.24 z-score.

Consider “CCGATTAACATCAGGGGGATGGATGATGTTAATCGGGTCTTGATTCGCTTGACGCTGCTG”, for which the binding signal came out at 3.8 z-score in experiment [1]; 3.13 z-score in experiment [2]; 3.52 z-score in experiment [3]; 2.24 z-score in experiment [4]; 3.5 z-score in experiment [5].

As to “CCGATTAACATCAGAAGATTCCCTGATGTTAATCGGGTCTTGATTCGCTTGACGCTGCTG”, the binding signal in experiment [1] is 3.38 z-score; in experiment [2] it was 4.85 z-score; in experiment [3], 3.43 z-score; in experiment [4] it was 3.48 z-score; in experiment [5], 5.19 z-score.

For “CCGATTAACATCAATGGGAAAATTGATGTTAATCGGGTCTTGATTCGCTTGACGCTGCTG”, the binding signal in experiment [1] came out at 1.56 z-score; in experiment [2], 4.28 z-score; in experiment [3], 3.46 z-score; in experiment [4], 1.25 z-score; in experiment [5], 3.05 z-score.

With “CCGATTAACATCAAGAATTCCCGTGATGTTAATCGGGTCTTGATTCGCTTGACGCTGCTG”, the binding signal in experiment [1] was 4.85 z-score; in experiment [2], 6.36 z-score; in experiment [3], 4.23 z-score; in experiment [4] it was 4.9 z-score; in experiment [5], 5.46 z-score.

For “CCGATTAACATCAGGGAGGGTAATGATGTTAATCGGGTCTTGATTCGCTTGACGCTGCTG”, the binding signal is 2.31 z-score in experiment [1]; 2.15 z-score in experiment [2]; 1.71 z-score in experiment [3]; 1.12 z-score in experiment [4]; 2.39 z-score in experiment [5].

As for “CCGATTAACATCATCAGGGGGGATGATGTTAATCGGGTCTTGATTCGCTTGACGCTGCTG”, the binding signal in experiment [1] was found to be 4.58 z-score; in experiment [2], 4.51 z-score; in experiment [3] it was 6.21 z-score; in experiment [4], 4.27 z-score; in experiment [5], 5.18 z-score.

Regarding “CCGATTAACATCAGGGAAAACCATGATGTTAATCGGGTCTTGATTCGCTTGACGCTGCTG”, the binding signal in experiment [1] turned out to be 3.89 z-score; in experiment [2], 5.15 z-score; in experiment [3], 4.31 z-score; in experiment [4], 5.57 z-score; in experiment [5], 5.29 z-score.

Consider “CCGATTAACATCAAAAATCCCGATGATGTTAATCGGGTCTTGATTCGCTTGACGCTGCTG”, for which the binding signal in experiment [1] was 3.79 z-score; in experiment [2], 3.94 z-score; in experiment [3] it was 1.91 z-score; in experiment [4], 6.2 z-score; in experiment [5] it was 4.05 z-score.

As for “CCGATTAACATCAGGACGTTCCCTGATGTTAATCGGGTCTTGATTCGCTTGACGCTGCTG”, the binding signal in experiment [1] turned out to be 2.27 z-score; in experiment [2] it was 2.22 z-score; in experiment [3], 1.01 z-score; in experiment [4], 1.51 z-score; in experiment [5], 5.14 z-score.

In the case of “CCGATTAACATCAATTTTCCCAATGATGTTAATCGGGTCTTGATTCGCTTGACGCTGCTG”, the binding signal in experiment [1] stood at 1.98 z-score; in experiment [2] it was 3.86 z-score; in experiment [3], 3.99 z-score; in experiment [4] it was 1.29 z-score; in experiment [5], 2.61 z-score.

As to “CCGATTAACATCAGGCAATTCCCTGATGTTAATCGGGTCTTGATTCGCTTGACGCTGCTG”, the binding signal in experiment [1] is 2.76 z-score; in experiment [2], 5.17 z-score; in experiment [3] it was 1.58 z-score; in experiment [4] it was 2.03 z-score; in experiment [5], 6.13 z-score.

As for “CCGATTAACATCAAACAAACCCCTGATGTTAATCGGGTCTTGATTCGCTTGACGCTGCTG”, the binding signal in experiment [1] came to 4.35 z-score; in experiment [2] it was 3.42 z-score; in experiment [3] it was 1.74 z-score; in experiment [4], 3.06 z-score; in experiment [5], 3.95 z-score.
